# Reference: PubChem BioAssay AID1645883 (National Center for Advancing Translational Sciences (NCATS), 2021)
# Where “and” joins values, the source holds several entries; their conditions need not be identical. Identical values can stand only once. Among all 16,000 compounds or so, about 160 (1%) were called active. Inconclusive results (about 8%) are left out. Calls come from the whole dose curve; as a rule, active = well fitted activation curve with a large enough effect; inconclusive = small, poorly fitted or top-dose-only effect; inactive = no such curve, though single readings can be large or run the other way. Shown is part of a subset that was picked to be rich in actives.
# Target: Rap guanine nucleotide exchange factor 3 (Homo sapiens) (UniProt O95398)
# Assay: Validation qHTS for agonist of cAMP-regulated guanine nucleotide exchange factor 3 (EPAC1); note: nearly all actives have a fitted effect of over 70% in size
# Conditions: EPAC1 Rap1b BODIPY-GDP exchange, fluorescence; max response: stronger effect = higher value, percent of cAMP control response
# % is set by controls: 0 for no effect and ±100 for the full control effect; potency is the fitted concentration of half-maximal effect.
# Rap guanine nucleotide exchange factor 3 (Homo sapiens), sequence (O95398 whole entry, looked up): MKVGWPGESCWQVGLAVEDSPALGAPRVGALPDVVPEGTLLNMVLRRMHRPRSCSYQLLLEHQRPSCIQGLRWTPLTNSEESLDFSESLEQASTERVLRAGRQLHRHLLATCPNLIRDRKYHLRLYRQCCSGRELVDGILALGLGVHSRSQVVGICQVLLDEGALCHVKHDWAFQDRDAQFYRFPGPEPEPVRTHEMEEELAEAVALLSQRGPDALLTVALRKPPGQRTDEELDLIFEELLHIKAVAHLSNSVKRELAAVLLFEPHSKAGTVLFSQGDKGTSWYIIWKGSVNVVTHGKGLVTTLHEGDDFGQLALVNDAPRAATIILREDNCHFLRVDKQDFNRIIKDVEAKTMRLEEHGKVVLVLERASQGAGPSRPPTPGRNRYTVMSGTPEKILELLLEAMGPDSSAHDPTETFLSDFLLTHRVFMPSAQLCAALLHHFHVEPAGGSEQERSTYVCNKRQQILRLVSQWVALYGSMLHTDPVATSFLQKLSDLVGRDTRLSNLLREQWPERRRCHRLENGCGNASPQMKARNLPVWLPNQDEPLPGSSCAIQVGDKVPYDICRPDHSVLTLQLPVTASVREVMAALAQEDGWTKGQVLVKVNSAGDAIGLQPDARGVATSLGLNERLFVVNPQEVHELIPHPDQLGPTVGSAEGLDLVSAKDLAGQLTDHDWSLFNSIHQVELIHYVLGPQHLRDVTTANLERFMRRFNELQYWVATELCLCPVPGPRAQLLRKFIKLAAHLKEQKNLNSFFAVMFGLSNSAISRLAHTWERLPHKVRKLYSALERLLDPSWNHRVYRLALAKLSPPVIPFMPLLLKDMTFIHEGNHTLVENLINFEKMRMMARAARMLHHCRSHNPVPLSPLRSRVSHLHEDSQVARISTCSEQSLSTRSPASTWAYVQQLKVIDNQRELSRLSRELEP
SMILES,max response,Potency
CN(C)c1ccc(/C=c2\[nH]c(=O)/c(=C/c3ccc(N(C)C)cc3)[nH]c2=O)cc1,8.62% (inactive),
CC(C)[C@H](CO)Nc1nc(Nc2cc(N)cc(Cl)c2)c2ncn(C(C)C)c2n1,16.3% (inactive),
O=C(c1ccc(F)cc1)C1CCN(CCCCc2ccccc2)CC1,-5.39% (inactive),
CCCN(C/C=C\I)[C@@H]1CCc2cccc(O)c2C1,-15.6% (inactive),
CC(C)NC(=O)N1CCC2(CC1)CCN(C(=O)c1cccn1C)CC2,-49.6% (inactive),
O=C1OC(C(O)CO)C(O)=C1O (stereo not given),21.1% (inactive),
Cc1cc(C(=O)NCC2Cc3cccc(-c4cncnc4)c3O2)c(C)o1 (stereo not given),3.15% (inactive),
Cc1csc(-c2nc3ccccc3n2C)n1,8.44% (inactive),
Nc1ncnc2c1c(I)cn2[C@@H]1C[C@H](N)[C@@H](O)[C@H]1O,-1.21% (inactive),
c1ccc2c(Nc3ccncc3)nc(-c3ccoc3)nc2c1,-4.89% (inactive),
CCOC(=O)C[C@H]1c2ccc(C(F)(F)F)cc2S(=O)(=O)N1c1ccccc1,-85% (inactive),
NC(=O)c1sc(-c2ccsc2)cc1N,-9.78% (inactive),
O=C1CCN(CCc2ccccc2)CCN1CCOc1ccccc1,21.5% (inactive),
O=P(O)(O)OC[C@H](O)CO,-11.2% (inactive),
CC1CC[C@@]23CCC4(C)[C@@]5(C)CCC6C(C)(C)C(O)CC[C@@]6(C)C5C=C[C@@]4(OC2=O)C3C1C (stereo not given in full),-57.5% (inactive),
Cc1cc(-c2ccnc(-n3ncc(C(=O)NC(C)(C)CO)c3C3CC3)n2)c(C)s1,5.17% (inactive),
Fc1cccc(/C=N\N=C/c2cccc(F)c2)c1,-1.27% (inactive),
O=C(c1cnccn1)N1CCC2(CCN(Cc3cc(C(F)(F)F)cc(C(F)(F)F)c3)CC2)CC1,-66.3% (inactive),
COC(=O)c1ccccc1-c1cc(C)cc2c1OC(CNC(=O)C1CCOC1)C2 (stereo not given),15.3% (inactive),
N[C@@H](C(=O)O)c1ccc(P(=O)(O)O)cc1,-5.54% (inactive),

SMILES,max response,Potency
COc1ccc(/C=C2\NC(=O)[C@@H]3Cc4ccccc4CN3C2=O)cc1,5.8% (inactive),
NC(=O)C(=O)N/N=C/c1ccc([N+](=O)[O-])o1,-37.2% (inactive),
FC(F)(F)c1ccccc1-c1nc(-n2ccnc2)c2ccccc2n1,0.971% (inactive),
NNc1nnc(Cc2ccncc2)c2ccccc12,17.7% (inactive),
O=C(c1cc(C(F)(F)F)cc(C(F)(F)F)c1)N1CCC2(CC1)CN(c1ccncc1)C2,12.3% (inactive),
CC(C(=O)O)c1ccc(C2CCCCC2)c2ccccc12 (stereo not given),5.84% (inactive),
CCC1CN(CCNC(=O)c2cccc(C)n2)Cc2cc(OC)ccc2O1 (stereo not given),8.26% (inactive),
COc1ccc(-n2c(=O)c(C)nc3cnc(N4CCOCC4)nc32)cc1,-14.8% (inactive),
NCCCNCCCCN(CCCN)/[N+]([O-])=N/O,-13.7% (inactive),
O=c1[nH]c(=O)c2nc3ccccc3nc2[nH]1,-1.62% (inactive) and 3.86% (inactive),
Cc1ccc(C(=O)Nc2cccc(-c3nc(CNC(=O)c4ccccc4-n4cccn4)c(C)o3)c2)s1,-3.18% (inactive),
CN1CCN(c2ncncc2-c2ccc(C(=O)N(C)C)cc2)CC1,-22% (inactive),
COCCn1c(=O)c(-c2cc(F)cc(F)c2)nc2cncnc21,-6.52% (inactive),
COc1ccccc1C(=O)N[C@@H]1c2ccccc2C2(CCN(Cc3nc(C(C)C)cs3)CC2)[C@H]1O,12.9% (inactive),
CN(Cc1ccco1)c1cc(-c2ccccc2C(F)(F)F)ncn1,17% (inactive),
OCC1CCCN(c2nc3cc4c(cc3cc2CNCc2cccs2)OCO4)C1 (stereo not given),-2.38% (inactive),
CN1CCC2(CC1)CCN(S(=O)(=O)c1ccccc1)CC2,2.56% (inactive),
COc1cccc(-c2nc(Nc3ccncc3)c3ccccc3n2)c1,,100 µM (active)
O=c1c(O)c(-c2ccc(O)cc2)oc2ccccc12,-32.1% (inactive),
O=C(Nc1ccc(O)cc1)c1ccccc1O,7.12% (inactive),
